Growth data for 9 compounds are collected here from PubChem BioAssay (NCI).

Compounds without any hit were thinned out: in the full panel of roughly 83,000, 20% have a hit.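 Testing used 96-well plates and a 48-hour single-concentration exposure. Example: -40 means 40% of the starting cells died.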 Unmarked numbers belong to inactive results. Calls of active or inactive are those of the source. The calls were made as follows: active = growth percent below 10; inactive = the rest.

Experiment in all cases: NCI-60 one-dose screen, 48 h (100 = growth as untreated, 0 = no growth, -100 = all killed)
What all share (conditions): 10 µM unless noted

Test [1] deals with NCI-H23 lung.
Test [2] has as its system NCI-H226 lung.
For test [3], the system named is NCI-H322M lung.
Test [4] has as its system HOP-62 NSCLC.
Test [5] deals with NCI-H460 lung.
The subject of test [6] is HOP-92 NSCLC.
Test [7] deals with NCI-H522 lung.
The test system of test [8] is A549/ATCC NSCLC.
Test [9] has as its system 786-0 renal.
Test [10] deals with DU-145 prostate.
Test [11] concerns K-562 leukemia.
Test [12] has as its system MALME-3M melanoma.
In test [13] the test system is MDA-MB-231 breast.
Test [14] deals with RXF 393 renal.
Test [15] deals with SF-268 CNS.
Test [16] has as its system SF-295 CNS.
The test system of test [17] is SF-539 CNS.
The test system of test [18] is UACC-257 melanoma.
For test [19], the system named is M14 melanoma.
The test system of test [20] is COLO 205 colon.

As to `Cc1cc(Nc2cc(N3CCN(C)CC3)nc(Sc3ccc(NC(=O)C4CC4)cc3)n2)n[nH]1`, the growth in test [1] is 38.2%; in test [2] it was 36.3%; in test [3] it was 58.8%; in [4], 18.4%; in test [5], 14.1%; in test [6], 12.1%. Besides, the growth in [7] was 24.1%; in test [8], 20.6%; in [9], 48.4%; in [10], 55.7%; in test [11], 8.47% (active); in test [12], 29.3%. Also, the growth in test [13] was 37.1%; in test [14], -18.7% (active); in [15], 48.6%; in test [16], 32.7%; in test [17] it was 9.92% (active); in test [18], 18.1%. In addition, the growth in test [19] was 22.3%.

`Oc1ccc(/C=N/Nc2nnc(N/N=C/c3ccc(O)cc3O)c3ccccc23)c(O)c1`: the growth in test [1] is -58.7% (active); in test [2], -39.5% (active); in test [3] it was -0.934% (active); in test [4], -31.6% (active); in [5], -34.1% (active); in [6], -35.8% (active). The growth in test [7] is -45.4% (active); in [8], -58% (active); in test [9], -3.79% (active); in test [20] it was -23.8% (active); in test [10], -24.3% (active); in test [12], -5.87% (active). Besides, the growth in test [13] is -13.6% (active); in test [15] it was -5.14% (active); in test [16] it was -38.1% (active); in test [17], -42.1% (active); in test [19] it was -52.7% (active).

`Nc1c(C(=O)c2ccccc2)sc2nc(-c3cccs3)ccc12`: the growth is 36.8% in test [1]; 63.5% in test [2]; 51.1% in test [3]; 44.5% in test [4]; 12.1% in test [5]; 69.6% in [6]. Further, the growth in [7] was -25.7% (active); in test [8], 19.6%; in test [9], 51.7%; in [10], 20.6%; in test [11], 14.1%; in test [12] it was 72.5%. Further, the growth in test [13] is 37.9%; in test [15], 45.7%; in test [16], 5.01% (active); in test [17] it was 1.09% (active); in test [19] it was 30.2%.

Regarding `CCCC(=O)OCC1OC(n2cnc3c(=S)nc(N)[nH]c32)C(OC(=O)CCC)C1OC(=O)CCC` (centres undefined), the growth in [1] is 28.9%; in test [2], 33.3%; in test [3], 55.5%; in test [4], 23.1%; in test [5], 34.8%; in [6] it was 11%. Besides, the growth is -5.66% (active) in [7]; 92.4% in test [8]; 21.5% in test [9]; 79.2% in [20]; 27.3% in [10]; 29.9% in test [12]. In addition, the growth in test [13] was 38.9%; in [15] it was 38.8%; in [16], 19.8%; in [17] it was 26.7%; in test [19], 13.9%.

With `CC(=O)OCCC/C(=C\c1ccc2ccccc2c1)[N+](=O)[O-]`, the growth in test [1] is -42.3% (active); in test [2], -23% (active); in [3], 83.2%; in test [4], -27.5% (active); in test [5], 64.3%; in [6], -90.5% (active). The growth in test [7] is -80.3% (active); in test [8], -72.3% (active); in test [9] it was -93.4% (active); in test [20], -77.9% (active); in test [10] it was -93.6% (active); in test [12] it was -53.5% (active). For the same compound, the growth in [13] was -58.8% (active); in test [15], -74.2% (active); in [16], 18%; in test [17], -99% (active); in test [19] it was -70.9% (active).

For the compound `Cc1cccc(Cl)c1NC(=O)c1cnc(Nc2cc(N3CCOCC3)cc(N3CCOCC3)c2)s1`, the growth in [1] is 73.8%; in test [2], 68.6%; in [3], -10.4% (active); in test [4], 4.81% (active); in test [5] it was 51.2%; in test [6] it was -42.1% (active). Further, the growth is -9.13% (active) in [7]; 10.7% in test [8]; 17.1% in test [9]; 3.54% (active) in test [10]; 5.18% (active) in [11]; 61.3% in test [12]. The growth is 20.5% in test [13]; -30% (active) in test [14]; 34% in test [15]; 34% in test [16]; 6.88% (active) in test [17]; 64.3% in test [18]. In addition, the growth in test [19] is 35.9%.

`CC1=CC2c3oc(-c4ccccc4)c(C(=O)c4ccccc4)c3CNC2C=C1` (centres undefined): the growth was 95% in [1]; 83.8% in [2]; 94.6% in [3]; 74.5% in test [4]; 100% in test [5]; 97.5% in [6]. Also, the growth in test [7] was 57.7%; in test [8], 74.2%; in [9], 111%; in test [10] it was 112%; in test [11] it was 95.8%; in [12], 98.8%. In addition, the growth in test [13] was 88.4%; in test [14] it was 94.2%; in test [15], 97.9%; in [16], 95.9%; in [17], 109%; in [18] it was 70.6%. For the same compound, the growth in test [19] was 96.1%.

In the case of `O=C1CC(c2ccc(Cl)cc2)c2ncn(-c3cccc(Cl)c3)c2N1` (centres undefined), the growth in test [1] was 72%; in test [2], 71%; in [3], 91.6%; in [4] it was 51.2%; in test [5], 34%; in [6], 60.8%. The growth in test [7] was 27.6%; in test [8], 45.2%; in [9], 55%; in test [10], 62.9%; in test [11], 23.8%; in test [12], 53.2%. Moreover, the growth in test [13] was 48.3%; in [15], 58.2%; in test [16], 47.6%; in test [17], 33%; in test [19], 21.6%.

As to `NC(=O)N1N=C(c2ccc(Cl)cc2)CC1c1cn(-c2ccccc2)nc1-c1ccc(Cl)cc1` (centres undefined), the growth in test [1] is 56.5%; in [2], 30.1%; in test [3], 63.1%; in test [4], 37.8%; in [5], 41.9%; in [6], 49.7%. Moreover, the growth is 56.9% in test [7]; 41.3% in test [8]; -7.43% (active) in test [9]; 77.7% in test [10]; 78.8% in test [11]; 43.4% in test [13]. The growth in test [14] was -11.2% (active); in test [15], 55.4%; in test [16] it was 40.3%; in [17] it was 37.8%; in [19], 79.8%.
